Each compound was assayed on Plasmodium falciparum NF54-HGL (transmission to Anopheles stephensi) (assay: percentage of barcode signal found in uninfected mosquitoes (transmission-blocking activity); higher = stronger blocking of transmission to mosquito, active = 80 or more). Settings: 10 µM; gametocyte preincubation time 24 h; readout time post-feed 8 days.
Experimental: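 The mixture was fed to Anopheles stephensi in 96-well plates as blood meals tagged with DNA-barcoded Asaia bacteria. Eight days later, mosquitoes were classed infected or uninfected by luminescence (mean + 5 SD of unfed controls). Barcodes were quantified by Luminex MagPlex-TAG in the pooled uninfected and infected Asaia cultures, background-corrected, and the score is % of barcode signal in uninfected mosquitoes = 100*Iu/(Iu+Ii).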
In the case of Nc1ncnc2c1ncn2[C@@H]1O[C@H](COS(=O)(=O)NC(=O)c2ccccc2O)[C@@H](O)[C@H]1O, the “percentage of barcode signal found in uninfected mosquitoes” value (“percentage of barcode signal found” for short) is reported as -0.124% (inactive). In the case of COc1ccc(-c2nc(-c3cccc(NC(=O)Cc4ccc(F)cc4)c3)no2)cc1OC, the “percentage of barcode signal found” value is reported as 5.39% (inactive). For O=C(Cn1ccnc1[N+](=O)[O-])NCc1ccccc1, the “percentage of barcode signal found” value was 70% (inactive). Cc1cc(Nc2ccncc2)n2nc(C)c(-c3ccccc3Cl)c2n1 was tested, and the “percentage of barcode signal found” value was 53.9% (inactive). With Cc1[nH]c2ccccc2c1C(c1cccs1)N1CCN(C)CC1 (stereo not given) the “percentage of barcode signal found” value was 43.7% (inactive). For COC(=O)c1c(NC(=O)c2c(F)c(F)c(F)c(F)c2F)sc2c1CCCCC2, the “percentage of barcode signal found” value was 13.7% (inactive). In the case of CN1CCCC1CCO[C@](C)(c1ccccc1)c1ccc(Cl)cc1 (stereo not given in full), the “percentage of barcode signal found” value is reported as 87.8% (active). CN1CCN(c2cc(-c3ccc(F)cc3)nc(-c3ccncc3)n2)CC1 was tested, and the “percentage of barcode signal found” value was 1.2% (inactive). Cc1ccc2oc(-c3cc(NC(=O)Cc4ccccc4)ccc3Cl)nc2c1 was tested, and the “percentage of barcode signal found” value was 24% (inactive). With O=C(Nc1nc(-c2ccccn2)cs1)C1CC1c1ccccc1F (stereo not given) the “percentage of barcode signal found” value was 53.8% (inactive). With O=C(COc1cccc(F)c1)Nc1nc(-c2ccccn2)cs1 the “percentage of barcode signal found” value was 38.7% (inactive). Cc1nc(-c2ccccn2)nc(NCCc2ccc(S(C)(=O)=O)cc2)c1Cl was tested, and the “percentage of barcode signal found” value was 67% (inactive). For COc1cccc(-n2nnnc2S(=O)(=O)Cc2ccccc2)c1, the “percentage of barcode signal found” value was 90.4% (active). For COc1cc(NC(C)CCCN)c2ncccc2c1 (stereo not given), the “percentage of barcode signal found” value was 48.2% (inactive). CC(Oc1cccc(Cl)c1)C(=O)Nc1ccc2oc(-c3ccncc3)nc2c1 (stereo not given) was tested, and the “percentage of barcode signal found” value was 47.8% (inactive). With COC(=O)Nc1nc2cc(C(=O)c3ccccc3)ccc2[nH]1 the “percentage of barcode signal found” value was 42.3% (inactive). CCOc1ccc2cc(-c3nn(C(C)(C)C)c(N)c3C(N)=O)cnc2c1 was tested, and the “percentage of barcode signal found” value was 71.5% (inactive). Cc1ccc(C(=O)Nc2ccc(S(=O)(=O)O)c3cc(S(=O)(=O)O)cc(S(=O)(=O)O)c23)cc1NC(=O)c1cccc(NC(=O)Nc2cccc(C(=O)Nc3cc(C(=O)Nc4ccc(S(=O)(=O)O)c5cc(S(=O)(=O)O)cc(S(=O)(=O)O)c45)ccc3C)c2)c1 was tested, and the “percentage of barcode signal found” value was 32.8% (inactive). In the case of CN(C)CCNC(=O)N1CCCN(c2ncnc3cc(-c4ccccc4)sc23)CC1, the “percentage of barcode signal found” value is reported as 34.3% (inactive). Cc1cc(C)n2nc(C(=O)Nc3cc(C(F)(F)F)ccc3N3CCOCC3)nc2n1 was tested, and the “percentage of barcode signal found” value was 29.6% (inactive).

Same assay, conditions: 20 µM; gametocyte preincubation time 24 h; readout time post-feed 8 days
O=C(Nc1cccc(-c2ccc(NCCCN3CCCC3)nc2)c1)c1ccccc1 was tested, and the “percentage of barcode signal found” value was 29.8% (inactive). In the case of NC(CC(=O)c1ccc(Cl)cc1Cl)C(Cl)(Cl)Cl (stereo not given), the “percentage of barcode signal found” value is reported as 86.9% (active). In the case of Nc1nc2ccc(-c3cncc(Oc4ccc(F)cc4)c3)cc2[nH]1, the “percentage of barcode signal found” value is reported as 99.4% (active). O=C(Nc1c(O)cccc1-c1nc2c(C(=O)O)cccc2o1)c1cc(-c2ccccc2)on1 was tested, and the “percentage of barcode signal found” value was 20.8% (inactive). For CC(C)n1nc(-c2cc3c(Cl)cccc3[nH]2)c2c(N)ncnc21, the “percentage of barcode signal found” value was 53.6% (inactive). For O=C(Nc1cnc2ccccc2c1)c1cccc(-n2cnnn2)c1, the “percentage of barcode signal found” value was 21.3% (inactive). For NCC(c1cccs1)S(=O)(=O)c1ccccc1 (stereo not given), the “percentage of barcode signal found” value was 17.5% (inactive). CC(C)(C)OC(=O)N1CCN(c2cc(-c3ccc(Oc4ccccc4)cc3)n[nH]2)CC1 was tested, and the “percentage of barcode signal found” value was 39.8% (inactive). For O=C(NCCN1CCCC1)c1cc(NCCN2CCOCC2)nc2ccc(Cl)cc12, the “percentage of barcode signal found” value was 88% (active). For CC(=O)N1CCc2cc3nc(C)cc(C)c3cc21, the “percentage of barcode signal found” value was 5.33% (inactive). For N#CCN(CCCCN1CCN(c2ccc(F)cc2)CC1)C(=O)OCc1ccccc1, the “percentage of barcode signal found” value was 36.5% (inactive). For COc1ccc(-c2nn(C(C)C)c3ncnc(N)c23)cc1OC, the “percentage of barcode signal found” value was 95.5% (active). In the case of Cc1ccc2[nH]c(C3CCCNC3)c(-c3ccncc3)c2c1 (stereo not given), the “percentage of barcode signal found” value is reported as 79.4% (inactive). CCS(=O)(=O)N(Cc1ccco1)Cc1cc2ccc(C)cc2nc1O was tested, and the “percentage of barcode signal found” value was -1.14% (inactive). For Cc1ccc(S(=O)(=O)n2cc(-c3ccnc(N)c3)c3cc(Br)cnc32)cc1, the “percentage of barcode signal found” value was 1.79% (inactive). For CC(C)(C)C(=O)N(CCCCCCN1C[C@H](O)[C@@H](O)[C@H](O)[C@H]1CO)C1CCCCCC1, the “percentage of barcode signal found” value was 17% (inactive). Cn1c(=O)c2c(S(C)(=O)=O)snc2n(C)c1=O was tested, and the “percentage of barcode signal found” value was 21.4% (inactive). With c1ccc(Oc2ccc(-c3cc(CN4CCOCC4)[nH]n3)cc2)cc1 the “percentage of barcode signal found” value was 3.15% (inactive). c1ccc(-c2nc(NC3CCCCC3)cc(C3CC3)n2)nc1 was tested, and the “percentage of barcode signal found” value was 99.2% (active). In the case of Nc1ccc2ncnc(Nc3ccc(OCc4cccc(F)c4)c(Cl)c3)c2c1, the “percentage of barcode signal found” value is reported as 17.8% (inactive).

Source: the supplement of paper PMC8726507
